The values below come from PubChem BioAssay (EPA / NIEHS).

Structures are written as SMILES. Several values for one entry are separate records, joined by “and”; a condition that tells them apart may be missing. Equal values may be shown once. Results filed as inconclusive are left out. Where a structure was tested more than once in an assay, its records may differ in their call. Activity calls are given as the source filed them. Rule for the calls, unless noted: active = hit-call score of the fitted dose curve at least 0.9, where 1 is the maximum; inactive = score below 0.9.

Assay [1] concerns the target Myc proto-oncogene protein (Homo sapiens) (UniProt P01106). The assay can be described thus: ATG_Myc_CIS: Attagene CIS-FACTORIAL HepG2 Assay for human Myelocytomatosis (Myc) Proto-Oncogene Transcription Factor (AID 2282990). As to conditions: HepG2, Attagene cis-reporter transcription factor activity; actives raise or lower the signal. The procedure, abridged: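 Transiently transfected HepG2 cells bearing cis-promoter reporter units for endogenous transcription factors; 24 h exposure. Reporter mRNA measured by RT-PCR, 6-FAM primer extension, HpaI cut and capillary electrophoresis; bidirectional fit relative to DMSO.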

Assay [2] can be described thus: ATG_NF_kB_CIS: Attagene CIS-FACTORIAL HepG2 Assay for human Nuclear Factor Kappa B (NF-kB) (AID 2282991). As to conditions: HepG2 Attagene cis-factorial NF-kB reporter mRNA; actives raise or lower the signal. Summed up: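 HepG2 cells transiently transfected with multiplexed cis-element reporter units measuring endogenous transcription factor activity; reporter mRNA read 24 h after dosing by RT-PCR, fluorescent labelling, HpaI digestion and capillary electrophoresis. Bidirectional fit against DMSO baseline.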

Assay [3] is described as follows: ATG_NRF2_ARE_CIS: Attagene CIS-FACTORIAL HepG2 Assay for human Nuclear Factor Erythroid 2 Related Factor 2 (NFR2) response to Antioxidant Response Elements (ARE) (AID 2282992).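 For AC50: reporter mRNA level measured by RT-PCR and capillary electrophoresis fluorescence.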 As to conditions: HepG2 Attagene ARE/NRF2 reporter, transcription factor activity; actives raise or lower the signal. The procedure, abridged: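 Transient MRTU transfection of HepG2; 24 h compound exposure; TriZol RNA, RT with oligo(dT), PCR, 6-FAM primer extension, HpaI cut, CE. Bidirectional fit vs DMSO.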

In assay [4] the target is Cellular tumor antigen p53 (Homo sapiens) (UniProt P04637). Kind of assay: ATG_p53_CIS: Attagene CIS-FACTORIAL HepG2 Assay for human p53 Transcription Factor (AID 2282994). As to conditions: HepG2 p53 cis-element reporter, Attagene mRNA; actives raise or lower the signal. Summed up: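 HepG2, transient MRTU transfection (cis promoter elements, endogenous TFs); 24 h dosing; RNA isolation, RT-PCR, 6-FAM primer extension, HpaI digest, CE fluorescence; bidirectional fit vs DMSO.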

Assay [5] deals with human Peroxisome Proliferator-activated Receptor delta (PPARd), PPARD (gene 5467) (UniProt Q03181). The assay can be described thus: ATG_PPARd_TRANS: Attagene TRANS-FACTORIAL HepG2 Assay for human Peroxisome Proliferator-activated Receptor delta (PPARd) (AID 2283002; active = hit-call score of the fitted dose curve at least 0.9, where 1 is the maximum). Summed up: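 HepG2 cells transiently transfected with GAL4-UAS multiplexed reporter units driven by exogenous chimeric NR-GAL4 proteins; 24 h compound exposure. Reporter mRNA measured by RT-PCR, 6-FAM primer extension, HpaI digestion and capillary electrophoresis; gain of signal fitted relative to DMSO.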

The target of assay [6] is Peroxisome proliferator-activated receptor gamma (Homo sapiens) (UniProt P37231). Kind of assay: ATG_PPARg_TRANS: Attagene TRANS-FACTORIAL HepG2 Assay for human Peroxisome Proliferator-activated Receptor-gamma (PPARg) (AID 2283007; active = hit-call score of the fitted dose curve at least 0.9, where 1 is the maximum). Summed up:
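HepG2 cells transiently transfected with multiplexed GAL4-UAS reporter units and exogenous chimeric NR-Gal4 proteins; reporter mRNA quantified after 24 h compound exposure by RT-PCR, fluorescent labelling, HpaI digestion and capillary electrophoresis; gain-of-signal fitted versus DMSO baseline.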

Assay [7] deals with Nuclear receptor subfamily 1 group I member 2 (Homo sapiens) (UniProt O75469). Kind of assay: ATG_PXR_TRANS: Attagene TRANS-FACTORIAL HepG2 Assay for human Pregnane X Receptor (PXR) (AID 2283008; active = hit-call score of the fitted dose curve at least 0.9, where 1 is the maximum). Summed up: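 Read-out is fluorescence of labelled reporter cDNA fragments separated by capillary electrophoresis after RT-PCR and HpaI digestion. Source: HepG2 cells carrying PXR-GAL4/UAS reporter constructs, treated 24 h; activity fitted upward relative to DMSO.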

Assay [8] is described as follows: ATG_NFI_CIS: Attagene CIS-FACTORIAL HepG2 Assay for human Nuclear Factor I (NFI) (AID 2282989). As to conditions: HepG2 cis-regulatory reporter, NFI response element transcription; actives raise or lower the signal. Summed up: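 Reporter transcription driven by endogenous transcription factors in HepG2 cells; 24 h treatment. Quantitation by labelled RT-PCR fragments on capillary electrophoresis, gain- or loss-of-signal relative to DMSO.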

Assay [9] in a line: ATG_Oct_MLP_CIS: Attagene CIS-FACTORIAL HepG2 Assay for human Octamer-Binding Transcription Factor (Oct) (AID 2282993). As to conditions: HepG2 Attagene cis-factorial Oct reporter, mRNA; actives raise or lower the signal. The procedure, abridged: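 Transfected HepG2 cells, 24 h treatment. Reporter mRNA quantified by RT-PCR–capillary electrophoresis; bidirectional fitting against DMSO.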

Assay [10] in a line: BSK_3C_TissueFactor: BioMAP Diversity Plus: 3C Assay for Tissue Factor Biomarker Activity (AID 2282997). As to conditions: BioMAP 3C HUVEC, tissue factor biomarker readout; actives raise or lower the signal. The procedure, abridged: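 Values derive from bidirectional curve fitting against DMSO of Tissue Factor ELISA signals, taken 24 h after dosing primary human umbilical vein endothelial cells.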

Assay [11] is described as follows: BSK_3C_uPAR: BioMAP Diversity Plus: 3C Assay for Urokinase-type plasminogen activator receptor (uPAR) Biomarker Activity (AID 2282998). As to conditions: BioMAP 3C HUVEC, uPAR biomarker ELISA; actives raise or lower the signal. The procedure, abridged:
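Readout: ELISA for surface uPAR. System: human umbilical vein endothelial primary cells, 24 h after chemical exposure. Analysis: bidirectional fit, DMSO baseline.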

Assay [12] in a line: BSK_4H_Eotaxin3: BioMAP Diversity Plus: 4H Assay for Eotaxin 3 Biomarker Activity (AID 2283000).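 For outcome: CCL26 protein level quantified by ELISA in parallel with SRB cytotoxicity check.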 As to conditions: primary human endothelial cells (HUVEC); actives raise or lower the signal. Summed up: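 Endothelial primary cells (human umbilical vein) exposed to compound for 24 h. ELISA detection of Eotaxin-3.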
Assay [13] addresses human Peroxisome Proliferator-activated Receptor alpha (PPARa), PPARA (gene 5465) (UniProt Q07869). Kind of assay: ATG_PPARa_TRANS: Attagene TRANS-FACTORIAL HepG2 Assay for human Peroxisome Proliferator-activated Receptor alpha (PPARa) (AID 2283001; active = hit-call score of the fitted dose curve at least 0.9, where 1 is the maximum). The procedure, abridged:
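Measures transcriptional activity of an exogenous chimeric PPARa-Gal4 protein in transiently transfected HepG2 cells after 24 h dosing. Reporter mRNA quantified via RT-PCR and capillary electrophoresis; DMSO served as negative control.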

Read-out in assay [14]: Intercellular Adhesion Molecule 1 (ICAM1), ICAM1 (gene 3383)
The assay can be described thus: BSK_3C_ICAM1: BioMAP Diversity Plus: 3C Assay for Intercellular Adhesion Molecule 1 (ICAM1) Biomarker Activity (AID 2283003). As to conditions: primary human endothelial cells (HUVEC); actives raise or lower the signal. Summed up:
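Primary human umbilical vein endothelial cells in the BioMAP 3C system were exposed to chemicals for 24 h, then ICAM-1 was quantified by ELISA. Activity was fitted bidirectionally against the DMSO negative control baseline.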

For assay [15], the target named is human Retinoic Acid Receptor beta (RARb), RARB (gene 5915) (UniProt P10826). Kind of assay: ATG_RARb_TRANS: Attagene TRANS-FACTORIAL HepG2 Assay for human Retinoic Acid Receptor beta (AID 2283004; active = hit-call score of the fitted dose curve at least 0.9, where 1 is the maximum). Summed up: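 HepG2, transient MRTU transfection, NR–Gal4 chimera, 24 h treatment; RT-PCR plus CE fluorescence detection of reporter mRNA; gain of signal vs DMSO.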

The target in assay [16] is Retinoic acid receptor alpha (Homo sapiens) (UniProt P10276). Kind of assay: ATG_RARa_TRANS: Attagene TRANS-FACTORIAL HepG2 Assay for human Retinoic Acid Receptor alpha (RARa) (AID 2283005; active = hit-call score of the fitted dose curve at least 0.9, where 1 is the maximum). Summed up:
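HepG2 transiently transfected with multiplex GAL4-UAS reporter units including a human RARa–GAL4 chimera; 24 h compound exposure. Reporter mRNA quantified by RT-PCR, 6-FAM labeling and capillary electrophoresis; gain of signal versus DMSO.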

The nature of assay [17]: BSK_3C_Proliferation: Cell Proliferation Assessment in the BioMAP Diversity Plus: 3C Assay (AID 2283006).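 For AC50: potency may reflect either rise or fall in cell number versus DMSO.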 As to conditions: primary human endothelial cells (HUVEC). The procedure, abridged:
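Human umbilical vein endothelial cells were grown sub-confluent and exposed to chemical for 48 h, then fixed with 10% TCA and stained with 0.1% sulforhodamine B; absorbance at 560 nm gave relative cell number, fitted bidirectionally against DMSO baseline.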

The target of assay [18] is human Retinoic Acid Receptor gamma (RARg), RARG (gene 5916) (UniProt P13631). Kind of assay: ATG_RARg_TRANS: Attagene TRANS-FACTORIAL HepG2 Assay for human Retinoic Acid Receptor gamma (RARg) (AID 2283009; active = hit-call score of the fitted dose curve at least 0.9, where 1 is the maximum). Summed up: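 HepG2 cells transiently transfected with multiplexed reporter units expressing chimeric RARg-GAL4 and GAL4-UAS-driven reporters; 24 h compound exposure. Reporter mRNA quantified by RT-PCR with fluorescent labelling and capillary electrophoresis; gain-of-signal fitted relative to DMSO baseline.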
Chain of human Retinoic Acid Receptor gamma (RARg), RARG (gene 5916) (P13631 whole entry, looked up, the tested form may be a part): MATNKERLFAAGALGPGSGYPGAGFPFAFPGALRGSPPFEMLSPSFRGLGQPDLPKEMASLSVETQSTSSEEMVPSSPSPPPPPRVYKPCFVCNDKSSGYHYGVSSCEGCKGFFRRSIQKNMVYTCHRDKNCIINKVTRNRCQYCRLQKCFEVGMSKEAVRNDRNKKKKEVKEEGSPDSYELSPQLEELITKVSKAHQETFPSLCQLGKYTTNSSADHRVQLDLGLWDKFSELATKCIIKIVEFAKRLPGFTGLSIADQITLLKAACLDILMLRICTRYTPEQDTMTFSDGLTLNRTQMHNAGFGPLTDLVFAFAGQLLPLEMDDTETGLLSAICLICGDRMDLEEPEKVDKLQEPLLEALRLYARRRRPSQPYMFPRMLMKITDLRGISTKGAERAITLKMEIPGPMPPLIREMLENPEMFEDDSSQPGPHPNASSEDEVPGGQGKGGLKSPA

Chain of Peroxisome proliferator-activated receptor gamma (Homo sapiens) (P37231 whole entry, looked up, the tested form may be a part): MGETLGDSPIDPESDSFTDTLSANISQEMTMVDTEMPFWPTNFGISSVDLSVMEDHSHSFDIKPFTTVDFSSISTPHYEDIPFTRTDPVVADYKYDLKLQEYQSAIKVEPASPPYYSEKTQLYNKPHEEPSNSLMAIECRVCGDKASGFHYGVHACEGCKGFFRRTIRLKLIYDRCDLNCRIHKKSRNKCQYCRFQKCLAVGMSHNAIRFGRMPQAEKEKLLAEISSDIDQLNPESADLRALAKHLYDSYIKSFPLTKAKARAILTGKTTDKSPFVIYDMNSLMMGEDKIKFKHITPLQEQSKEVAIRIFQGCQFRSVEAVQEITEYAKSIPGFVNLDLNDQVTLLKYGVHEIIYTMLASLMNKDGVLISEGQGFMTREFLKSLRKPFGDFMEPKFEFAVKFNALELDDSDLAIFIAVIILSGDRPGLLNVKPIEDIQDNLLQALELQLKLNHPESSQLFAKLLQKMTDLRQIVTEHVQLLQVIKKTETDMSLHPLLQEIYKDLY
Chain of Cellular tumor antigen p53 (Homo sapiens) (P04637 whole entry, looked up): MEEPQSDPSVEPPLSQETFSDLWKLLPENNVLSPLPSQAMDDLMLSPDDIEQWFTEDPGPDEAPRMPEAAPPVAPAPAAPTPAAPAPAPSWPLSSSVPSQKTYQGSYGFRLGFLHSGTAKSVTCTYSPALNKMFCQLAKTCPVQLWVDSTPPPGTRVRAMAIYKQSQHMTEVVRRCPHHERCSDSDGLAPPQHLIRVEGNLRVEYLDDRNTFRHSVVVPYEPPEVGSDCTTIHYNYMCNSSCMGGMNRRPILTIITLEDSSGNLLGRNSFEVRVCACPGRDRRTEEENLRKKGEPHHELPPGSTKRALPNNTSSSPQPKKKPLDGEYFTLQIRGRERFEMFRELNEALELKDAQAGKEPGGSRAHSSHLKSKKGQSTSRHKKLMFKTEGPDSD
Chain of Myc proto-oncogene protein (Homo sapiens) (P01106 whole entry, looked up): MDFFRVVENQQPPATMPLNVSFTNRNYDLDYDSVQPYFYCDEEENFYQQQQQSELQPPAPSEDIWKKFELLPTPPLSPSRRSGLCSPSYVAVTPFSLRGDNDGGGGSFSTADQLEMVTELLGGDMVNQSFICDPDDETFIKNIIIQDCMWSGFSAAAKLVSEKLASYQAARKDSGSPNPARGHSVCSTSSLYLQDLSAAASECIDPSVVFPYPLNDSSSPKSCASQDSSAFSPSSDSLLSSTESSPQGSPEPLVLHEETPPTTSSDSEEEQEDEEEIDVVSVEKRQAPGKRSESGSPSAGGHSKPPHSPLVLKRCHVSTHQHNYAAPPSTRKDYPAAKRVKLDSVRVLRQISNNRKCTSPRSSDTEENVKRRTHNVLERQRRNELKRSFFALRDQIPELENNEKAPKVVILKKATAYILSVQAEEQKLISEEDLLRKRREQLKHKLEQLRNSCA
Chain of Nuclear receptor subfamily 1 group I member 2 (Homo sapiens) (O75469 whole entry, looked up, the tested form may be a part): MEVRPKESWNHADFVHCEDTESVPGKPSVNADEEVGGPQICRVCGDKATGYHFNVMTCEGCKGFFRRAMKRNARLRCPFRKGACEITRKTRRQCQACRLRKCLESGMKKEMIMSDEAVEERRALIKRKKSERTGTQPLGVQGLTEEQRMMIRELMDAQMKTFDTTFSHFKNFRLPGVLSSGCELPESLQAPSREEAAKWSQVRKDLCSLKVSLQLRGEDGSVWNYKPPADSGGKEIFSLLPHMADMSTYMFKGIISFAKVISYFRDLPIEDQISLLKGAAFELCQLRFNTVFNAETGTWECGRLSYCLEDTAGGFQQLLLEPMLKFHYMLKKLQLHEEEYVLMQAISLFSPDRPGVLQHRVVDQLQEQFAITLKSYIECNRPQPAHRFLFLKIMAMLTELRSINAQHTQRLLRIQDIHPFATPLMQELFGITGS
Chain of human Retinoic Acid Receptor beta (RARb), RARB (gene 5915) (P10826 whole entry, looked up, the tested form may be a part): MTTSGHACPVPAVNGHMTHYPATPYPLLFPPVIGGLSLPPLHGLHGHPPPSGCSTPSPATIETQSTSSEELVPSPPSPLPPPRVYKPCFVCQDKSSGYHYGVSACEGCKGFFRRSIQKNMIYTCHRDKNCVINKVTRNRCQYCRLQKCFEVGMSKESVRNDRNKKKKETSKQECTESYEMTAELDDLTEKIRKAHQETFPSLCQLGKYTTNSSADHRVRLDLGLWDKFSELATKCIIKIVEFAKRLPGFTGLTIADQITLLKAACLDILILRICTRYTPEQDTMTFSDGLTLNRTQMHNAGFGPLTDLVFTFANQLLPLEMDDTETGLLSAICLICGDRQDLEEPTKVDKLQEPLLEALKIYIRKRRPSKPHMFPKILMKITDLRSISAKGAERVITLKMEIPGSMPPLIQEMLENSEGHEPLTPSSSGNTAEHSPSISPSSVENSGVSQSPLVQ
Chain of human Peroxisome Proliferator-activated Receptor delta (PPARd), PPARD (gene 5467) (Q03181 whole entry, looked up, the tested form may be a part): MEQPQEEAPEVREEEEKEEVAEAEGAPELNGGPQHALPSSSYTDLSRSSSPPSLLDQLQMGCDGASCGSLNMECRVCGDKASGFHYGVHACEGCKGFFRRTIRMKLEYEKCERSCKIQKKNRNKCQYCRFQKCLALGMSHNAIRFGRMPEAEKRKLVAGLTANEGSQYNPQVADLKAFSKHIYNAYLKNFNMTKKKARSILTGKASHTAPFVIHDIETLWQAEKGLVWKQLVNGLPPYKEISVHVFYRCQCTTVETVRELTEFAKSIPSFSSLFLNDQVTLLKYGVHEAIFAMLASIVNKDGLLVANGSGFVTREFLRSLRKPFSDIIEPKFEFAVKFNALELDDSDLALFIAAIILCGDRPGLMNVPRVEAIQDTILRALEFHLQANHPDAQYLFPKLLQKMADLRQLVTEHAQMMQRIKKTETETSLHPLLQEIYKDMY
Chain of human Peroxisome Proliferator-activated Receptor alpha (PPARa), PPARA (gene 5465) (Q07869 whole entry, looked up, the tested form may be a part): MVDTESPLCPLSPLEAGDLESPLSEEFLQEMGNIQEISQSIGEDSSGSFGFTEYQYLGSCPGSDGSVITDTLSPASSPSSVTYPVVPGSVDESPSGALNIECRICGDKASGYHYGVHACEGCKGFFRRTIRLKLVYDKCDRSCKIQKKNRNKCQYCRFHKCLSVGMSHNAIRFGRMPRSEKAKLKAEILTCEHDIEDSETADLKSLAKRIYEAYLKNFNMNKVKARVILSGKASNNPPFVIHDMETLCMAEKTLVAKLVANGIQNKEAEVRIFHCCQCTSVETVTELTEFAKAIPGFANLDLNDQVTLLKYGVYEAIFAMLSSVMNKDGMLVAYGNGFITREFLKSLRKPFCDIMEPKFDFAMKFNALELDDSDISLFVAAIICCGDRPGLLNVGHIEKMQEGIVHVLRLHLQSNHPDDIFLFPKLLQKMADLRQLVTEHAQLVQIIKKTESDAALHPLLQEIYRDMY
Chain of Retinoic acid receptor alpha (Homo sapiens) (P10276 whole entry, looked up, the tested form may be a part): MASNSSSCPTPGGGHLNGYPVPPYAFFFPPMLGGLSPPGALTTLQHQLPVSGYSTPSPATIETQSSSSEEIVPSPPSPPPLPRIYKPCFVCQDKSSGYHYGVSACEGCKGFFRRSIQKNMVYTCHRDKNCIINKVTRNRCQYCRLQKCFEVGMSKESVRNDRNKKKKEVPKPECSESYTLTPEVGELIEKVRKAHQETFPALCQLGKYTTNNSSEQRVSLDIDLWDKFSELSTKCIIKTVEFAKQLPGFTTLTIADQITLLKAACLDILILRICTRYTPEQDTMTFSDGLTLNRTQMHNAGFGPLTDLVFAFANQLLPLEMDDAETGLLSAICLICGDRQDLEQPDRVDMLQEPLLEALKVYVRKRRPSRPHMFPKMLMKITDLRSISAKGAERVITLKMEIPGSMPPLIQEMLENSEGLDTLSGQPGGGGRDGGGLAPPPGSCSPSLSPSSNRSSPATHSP

Take `c1ccc(-c2ccccc2-c2ccccc2)cc1`: the outcome in assay [1], in assay [2], in assay [4], in assay [5] and in assay [6] was inactive. Further, the AC50 (in general, the concentration at which the activity in the assay is half-maximal) in assay [3] was 32.9 µM (active); in assay [7], 27 µM (active).
For the molecule `FC1CC(F)(F)C(F)(F)C1(F)F` (stereo not given), the call in assay [8], in assay [1], in [2], in assay [3], in [9] and in assay [10] was inactive. The result in assay [11], in assay [12], in assay [13], in assay [14], in assay [15] and in assay [16] was inactive. For the same molecule, the result in assay [17] and in assay [6] was inactive.
Take `CCC(=O)OCCc1ccccc1`: the result in [1], in assay [2], in assay [3], in assay [9], in assay [4] and in assay [7] was inactive.
On to `CC(CCl)OP(=O)(OC(C)CCl)OC(C)CCl` (stereo not given), for which the molecule was called inactive in assay [1], in [2], in assay [3], in assay [9], in [10] and in assay [11]. Besides, the result in assay [12], in [14], in [17], in assay [6] and in assay [18] was inactive. In addition, the AC50 in assay [7] was 0.801 µM (active).
Turning to `Oc1ccc(Nc2ccccc2)cc1`, the call in assay [1], in assay [2], in assay [4], in [10], in assay [11] and in [13] was inactive. Besides, the call in [5] and in assay [14] was inactive. Moreover, the AC50 was 43.9 µM (active) in assay [3]; 0.547 µM (active) in assay [12]; 14.6 µM (active) in assay [17]; 23.4 µM (active) in assay [6]; 20.5 µM (active) in assay [7].
For the molecule `O=C(O)C(F)(F)C(F)(F)C(F)(F)C(F)(F)C(F)(F)C(F)(F)C(F)(F)C(F)(F)C(F)(F)C(F)F`, the molecule was classed as inactive in assay [1], in [2], in assay [10], in assay [11], in [12] and in [14]. Further, the molecule was called inactive in assay [15] and in [18]. Further, the AC50 is 26.3 µM (active) in [3]; 29.1 µM (active) in assay [12]; 56.7 µM (active) and 47 µM (active) in assay [17]; 25.8 µM (active) in assay [6]; 64.5 µM (active) in [7].
